The list is not random: actives were taken first. Their share in the collection is about 10%.
GPT2 inhibitor: Primary qHTS assay for inhibitors of Glutamate pyruvate transaminase 2 (GPT2). Recombinant GPT2, coupled pyruvate oxidase/HRP Amplex Red fluorescence. hit rate 0.25% among 100,000. Potency, µM (top dose mostly 57.7 µM), for inactives: at the highest dose activity change, negative = inhibition, actives largely listed as inhibitors. AID 1671188, 2021; further: on the % scale 0 is the no-effect control and ±100 the full control effect; nearly all actives have a fitted effect of over 60% in size
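GPT2 10ng/uL, a-KG 250uM, L-Ala 2mM, HEPES pH7.5 + 0.0001% Tween; 30 min RT. Then Amplex mix (PO/HRP/ThPP), 30 min RT dark, fluorescence. AOA 50uM used as positive control.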
3T3 cytotox: Cytotoxic Profiling in NIH 3T3 Cell Line of Diverse Libraries Using Quantitative High-Throughput Screening; NIH 3T3 viability, CellTiter-Glo ATP luminescence, 48-72 h; hit rate 4.3% among 94,000; Potency, µM (top dose mostly 96.7 µM), for inactives: at the highest dose activity change, negative = cytotoxicity, hits mostly inhibitors; AID 1345082, 2018; further: on the % scale 0 is the no-effect control and ±100 the full control effect; nearly all actives have a fitted effect of over 55% in size
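Cytotoxicity is measured as loss of cellular ATP: NIH 3T3 cells (400/well) are exposed to compound for 48 or 72 hr at 37 °C, then CellTiter-Glo luminescence is imaged after 10 min at room temperature.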
HEK293 tox: Cytotoxic Profiling in HEK 293 Cell Line of Diverse Libraries Using Quantitative High-Throughput Screening | HEK 293 viability, ATP luminescence (CellTiter-Glo), 48-72 h | Potency, µM (top dose mostly 115 µM), for inactives: top-dose activity change, negative = cytotoxicity, hits mostly inhibitors | hit rate 6.6% among 94,000 | AID 1345083, 2018; further: on the % scale 0 is the no-effect control and ±100 the full control effect; nearly all actives have a fitted effect of over 60% in size
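HEK 293 seeded at 250 cells/well receive compound via pintool. After 48 or 72 hr at 37 degree Celsius, 5% CO2 and 95% humidity, CellTiter-Glo is dispensed and luminescence read following 10 min at room temperature.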
hNpr1 antagonist: Natriuretic polypeptide receptor (hNpr1) antagonism - Primary qHTS | Atrial natriuretic peptide receptor 1 (Homo sapiens), P16066 | HEK293 hNpr1 GloSensor cGMP, ANP-stimulated luminescence | Potency, µM (doses to about 46.3 µM), for the others: top-dose activity change, negative = inhibition, usual class: inhibitors | hit rate 1.6% among 76,000 | AID 1347048, 2019; calls by dose curve; further: on the % scale 0 is the no-effect control and ±100 the full control effect; nearly all actives have a fitted effect of over 60% in size
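HEK293 cells stably expressing human Npr1 and cGMP GloSensor pGS-40F, loaded 2 h with 2% GloSensor reagent, given compound 30 min at room temperature. Luminescence read before and 20 min after 0.1 nM hNppA.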
FLuc inh-1: Firefly luciferase inhibition profiling of diverse chemical library using quantitative high-throughput screening | Potency, µM (series often up to 115 µM), actives largely listed as inhibitors | purified P. pyralis luciferase, luminescence, biochemical | hit rate 2.5% among 76,000 | AID 1347043, 2019; further: on the % scale 0 is the no-effect control and ±100 the full control effect; nearly all actives have a fitted effect of over 65% in size
Target sequence (P08659 whole entry, looked up): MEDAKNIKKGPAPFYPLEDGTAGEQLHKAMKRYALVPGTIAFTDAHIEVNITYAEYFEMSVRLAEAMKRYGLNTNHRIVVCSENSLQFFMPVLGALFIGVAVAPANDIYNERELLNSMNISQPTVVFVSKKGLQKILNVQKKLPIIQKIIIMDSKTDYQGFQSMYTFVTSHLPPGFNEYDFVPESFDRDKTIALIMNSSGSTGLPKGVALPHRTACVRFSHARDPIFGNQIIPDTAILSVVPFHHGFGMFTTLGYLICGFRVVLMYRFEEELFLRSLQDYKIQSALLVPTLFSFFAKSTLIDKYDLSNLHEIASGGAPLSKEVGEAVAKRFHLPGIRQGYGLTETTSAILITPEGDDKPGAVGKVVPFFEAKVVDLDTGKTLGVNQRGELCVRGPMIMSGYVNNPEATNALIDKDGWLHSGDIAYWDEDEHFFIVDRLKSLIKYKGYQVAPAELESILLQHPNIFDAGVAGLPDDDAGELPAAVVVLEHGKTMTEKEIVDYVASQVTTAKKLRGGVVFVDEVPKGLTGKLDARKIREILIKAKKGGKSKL
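Cell-free enzyme assay, 10nM P. pyralis luciferase, luciferin and ATP each at 10uM. Inhibition profiled over a 6-point titration, read as luminescence.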
FLuc SDR no ATP: Firefly luciferase (FLuc-C-HiBiT) SDR gain of signal screen - without ATP. shares compounds with FLuc inh-1. Purified FLuc-C-HiBiT, Nano-Glo HiBiT luminescence, no ATP. Potency, µM (highest dose often 32.7 µM), inactives show top-dose activation (signal gain), usual class: activators. hit rate 7.8% among 1,300; further: nearly all actives have a fitted effect of over 55% in size
FLuc SDR ATP: Firefly luciferase (FLuc-C-HiBiT) SDR gain of signal screen - plus ATP. shares compounds with FLuc inh-1. Potency, µM (doses to about 32.7 µM), for inactives: at the top dose activation (gain of signal), hits mostly activators. purified FLuc-C-HiBiT + ATP, HiBiT complementation luminescence. hit rate 8.7% among 1,300. AID 1963319, 2024;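 further: signal reports ligand binding via conformational change of the enzyme rather than luciferase catalysis; % of control where 0% means no effect; nearly all actives have a fitted effect of over 55% in size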
FLuc inh-2: Firefly luciferase (FLuc-C-HiBiT) enzymatic inhibition screen - Functional assay; shares compounds with FLuc inh-1; purified FLuc-C-HiBiT enzyme, luciferin luminescence; Potency, µM (highest dose often 32.7 µM), for the others: top-dose activity change, negative = inhibition, usual class: inhibitors; hit rate 42% among 1,300; further: on the % scale 0 is the no-effect control and ±100 the full control effect; nearly all actives have a fitted effect of over 70% in size
The depositor's hits bear a star; i = inactive; ? = inconclusive; · = no result given; [ ] = another dose, or the depositor's remark. Unless noted, the call rests on the fitted dose curve; in most records, active means well fitted curve in the direction sought with a large enough effect; inconclusive means small, poorly fitted or top-dose-only effect, or another doubt; inactive means no such curve, though single readings can be large; an effect the other way counts as inactive or inconclusive. Potency means the concentration at half of the fitted maximal effect.

SMILES	GPT2 inhibitor	3T3 cytotox	HEK293 tox	hNpr1 antagonist	FLuc inh-1	FLuc SDR no ATP	FLuc SDR ATP	FLuc inh-2
c1ccc(-c2cnc(Nc3ccc4c(c3)OCCO4)c3c2CCO3)cc1	4%[88.5 µM]	?	?	?	2.8µM*	13%[49.3 µM]	11%[49.3 µM]	16µM*
O=C(COc1ccccc1)NC1CCCc2c1[nH]c1ccccc21 (stereo unspecified)	-13%	?	?	-4%	i	·	·	·
CN(C(=O)Nc1ccccc1)C1CCc2nn(CC3CC3)c(=O)n2CC1 (stereo unspecified)	-6%	-6%	4%	·	·	·	·	·
CC1CCCN1C(=O)c1cc(-c2ccccc2C(F)(F)F)nc2c1cnn2C (stereo unspecified)	·	-33%	-32%	·	·	·	·	·
COc1cc(CNC2CCCCC2)ccc1OCC(O)CN1CCSCC1 (stereo unspecified)	i	-19%	-21%	4%	i	·	·	·
Nc1ncnc2c1ncn2[C@@H]1O[C@H](CO)[C@@H](O)[C@@H]1O	i	·	·	·	·	11%	11%	-9%
O=C(C1CC1)N1CCCC(c2nn(-c3ccc(Cl)cc3)c(=O)[nH]2)C1 (stereo unspecified)	i	-21%	-8%	10%	i	·	·	·
CCc1cccc(NC(=O)C2CCN(C(=O)c3ncn4c3COC(c3ccc(OC)cc3)C4)CC2)c1 (stereo unspecified)	4%	-2%	-4%	1%	?	·	·	·
COc1ccc(S(=O)(=O)N2CCC3(CC2)CC(OCC2CC2)CCO3)cc1 (stereo unspecified)	i	?	-6%	-7%	i	·	·	·
COc1ccc(-c2noc(N3CCc4ccccc43)n2)cc1	i	-10%	0%	?	1.6µM*	25%	?	3.1µM*
Cc1oc(C2CCN(C(=O)CCC(=O)n3nc(C)c4ccccc43)CC2)nc1C(=O)N1CCCC1	i	?	?	·	·	·	·	·
COCCCNc1ncnc2c1CN(C1CCCCC1)C(=O)CN2C	i	-7%	i	·	·	·	·	·
COc1ccc(CC(=O)Nc2ccc(-c3nc4ccccc4s3)cc2Cl)cc1	·	·	·	·	·	16%	13%	-11%
CN1CC(=O)N(C2CCNC2)Cc2c1ncnc2N1CCC(N2CCOCC2)CC1 (stereo unspecified)	i	i	i	·	·	·	·	·
O=C(NCc1ccc2c(c1)OCO2)C1CN(c2ccc(F)cc2)C(=O)N1 (stereo unspecified)	i	-12%	-2%	12%	i	·	·	·
O=C(O)COCC(=O)N[C@H]1CCN2C(=O)c3cc(/C=C/c4ccccc4)ccc3NC(=O)[C@H]12	1%	i	5%	2%	7.9µM*	29%	?	?
Cc1cc(NC(=O)Cn2cccc2-c2nc(-c3ccc4c(c3)OCO4)no2)n[nH]1	i	-19%	?	-2%	i	·	·	·
COc1ccc(-c2nnc(SC(C)C(=O)O)o2)cc1 (stereo unspecified)	·	·	·	·	·	?	?	?
O=C(NC1CCN(Cc2cccc(-c3cccs3)c2)CC1)c1ccc(Cl)cc1	4%	-21%	?	·	·	·	·	·
